As usually defined, the cell viability is a per cent measure of how many cells are alive, often set against a control.

This experiment deals with HFF. The experiment is described as follows: cell viability relative to DMSO control; higher = less cytotoxic. Particulars: 1 µM; 72 h. Here is the method: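 Single-dose cytotoxicity screen of the MMV Pandemic Response Box at 1 uM on human foreskin fibroblasts (HFF), 72 h at 37 C. Viability measured by MTT (OD 550 nm) and normalised to the DMSO control (% survival).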
Consider `CC[C@H](NC(=O)[C@H](C)NC)C(=O)N1C[C@@H](O)C[C@H]1Cc1c(-c2[nH]c3cc(F)ccc3c2C[C@@H]2C[C@H](O)CN2C(=O)[C@H](CC)NC(=O)[C@H](C)NC)[nH]c2cc(F)ccc12`, for which the cell viability came out at 31.2%.
Then `CCCCCCCc1[nH]c2ccccc2c(=O)c1O`, with 62%; and `Cn1cc(NC(=O)c2cc(NC(=O)c3ccc(/C=C/c4cnc5ccccc5c4)cc3)cn2C)cc1C(=O)NCCN1CCOCC1`, with 69.2%; and `CN(C)CCCNC(=O)c1ccc(-c2cc(O)c3ncccc3c2)cc1`, with 67.8%.
In turn, `CC(C)(C)c1ccc(C(=O)NC(=O)N2CCCc3ccccc32)cc1` showed a cell viability of 63.5%.
Then `COc1ccc(NC(=O)CC2Sc3ncnn3C2=O)cc1` (configuration not stated), with 73.4%; and `Nc1nc2c(Cc3cccnc3)c[nH]c2c(=O)[nH]1`, with 65.2%; and `Cc1c(CN(C)C(=O)/C=C/c2cnc3c(c2)C(C)(C)C(=O)N3)oc2ccccc12`, with 63.6%.
For `O=S(=O)(Nc1ccc(-n2cccc2)cc1)c1ccc(Cl)c(Cl)c1`, the cell viability came to 64.5%.
As to `Cc1[nH]c2ccccc2c1CCNCc1ccc(/C=C/C(=O)NO)cc1`, the cell viability amounted to 19%.
In the case of `CCOC(=O)/C=C/[C@H](C[C@@H]1CCNC1=O)NC(=O)[C@@H](CC(=O)[C@@H](NC(=O)c1cc(C)on1)C(C)C)Cc1ccc(F)cc1` it was 73.2%; in that of `O=C(O)COc1cccc2c1CC[C@](O)(COC(=O)N(c1ccccc1)c1ccccc1)C2`, 68.5%; in that of `C=CCc1cc(Cc2cnc(N)nc2N)cc(OC)c1O`, 72.9%.
In the case of `COc1cccc(N2CCN(C3=Nc4c(F)cccc4[C@H](CC(=O)O)N3c3cc(C(F)(F)F)ccc3OC)CC2)c1` it was 55.7%.
Then `CN(C)c1[nH]c(=O)ncc1F`, with 72%.
`C[C@H](NC(CC(=O)c1ccccc1C(F)(F)F)C(=O)O)c1ccccc1` (some centres not stated) registered a cell viability of 63.6%.
In the case of `CCCCCOc1ccc(/C=C2\Oc3c(ccc(O)c3O)C2=O)c(O)c1` it was 69.6%; in that of `Clc1cc(Cl)c2c(c1)CCc1ccccc1C2n1ccnc1` (configuration not stated), 80.7%; in that of `COc1cc(NS(=O)(=O)c2ccc(C)cc2)c2ncccc2c1`, 72.5%.
`Cc1onc(-c2ccccc2)c1-c1ccc(S(N)(=O)=O)cc1`: the cell viability came to 66.8%.
Then `O=c1cc(OCc2ccccc2)ccn1Cc1ccccc1`, with 68.5%.
In the case of `O=[N+]([O-])c1ccc2c(CCc3c[nH]c4ccccc34)c[nH]c2c1` it was 61.9%; in that of `O=C1c2cccc3cccc(c23)C(=O)N1CC1CO1` (configuration not stated), 63.8%; in that of `O=C(NN1C(=O)[C@@H]2[C@@H]3C=C[C@@H]([C@H]4C[C@@H]34)[C@@H]2C1=O)c1ccc(C(F)(F)F)cc1`, 71.8%.
In turn, `CCC(C)n1ncn(-c2ccc(N3CCN(c4ccc(OCC5COC(Cn6cncn6)(c6ccc(Cl)cc6Cl)O5)cc4)CC3)cc2)c1=O` (configuration not stated) showed a cell viability of 78.2%.
The molecule `CC1=C(/C=C/C(C)=C/C=C/C(C)=C/C(=O)Nc2ccc(O)cc2)C(C)(C)CCC1` showed a cell viability of 70.8%.
Molecule `CCCCC(CC)CNC(=N)NC(=N)NCCCCCCNC(=N)NC(=N)NCC(CC)CCCC` (configuration not stated) displayed a cell viability of 63.4%.
In the case of `NCc1ccc(S(N)(=O)=O)cc1` it was 61.5%.
Molecule `CCc1nc2ccc(Cl)cn2c1C(=O)NCc1ccc(N2CCC(c3ccc(OC(F)(F)F)cc3)CC2)cc1` came in with a cell viability of 63.2%.
In the case of `COc1ccc2nc(-c3ccccc3)cc(O)c2c1` it was 75%.
Then `CCCCN1C[C@H](O)[C@@H](O)[C@H](O)[C@H]1CO`, with 63.2%; and `O=c1oc2ccc(Br)cc2cc1CSc1ncc[nH]1`, with 74.7%; and `CN(C)CCCOc1ccc(-c2ccc3ncc4c(c3c2)n(C2CCOCC2)c(=O)n4C)cn1`, with 60.6%.
Turning to `CC(=O)N1CCN(c2ccc(OCC3COC(Cn4ccnc4)(c4ccc(Cl)cc4Cl)O3)cc2)CC1` (configuration not stated), the cell viability was found to be 62.9%.
The molecule `CCOCc1nc2c(N)nc3ccccc3c2n1CC(C)(C)O` came in with a cell viability of 70.5%.
`CCCCCCC1c2ccc(O)cc2Oc2cc(O)ccc21` displayed a cell viability of 72.2%.
`CC[C@@]1(O)C(=O)OCc2c1cc1n(c2=O)Cc2cc3c([N+](=O)[O-])cccc3nc2-1` displayed a cell viability of 53.1%.

Values taken from the supplement of paper PMC10941209.
